Screening results (PubChem)
SW480 rerep: induces DNA re-replication in SW480 colon adenocarcinoma cells; SW480 DNA re-replication, Hoechst DNA content imaging, 48 h; Potency, µM (doses to about 46.1 µM), most hits filed as activators; 340,000 compounds, 1.8% hits; AID 624297; also: nearly all actives have a fitted effect of over 55% in size
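Quantitative HTS format with DMSO vehicle controls; 48 hr drug incubation at 37 C, then 40 min Hoechst staining and scanning imager measurement at 405 nm excitation.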
KB-V1 MDR tox: KB-V1 MDR subline cytotoxicity | KB-V1 MDR cells viability, CellTiter-Glo, 72 h | 400,000 compounds, 3.4% hits | Potency, µM (titrated, usually from 46.1 µM), hits mostly cytotoxic | AID 1347076; also: nearly all actives have a fitted effect of over 60% in size
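Drug-selected KB-V1 cells, grown in DMEM lacking phenol red with 10% FBS, receive compound titrations; after three days at 37 degrees C, surviving cell ATP is quantified by CellTiter-Glo luminescence and responses normalized and curve-fitted.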
MCF10A rereplic: induces DNA re-replication in MCF 10a normal breast cells; MCF 10A DNA re-replication, Hoechst nuclear intensity, 48 h; Potency, µM (series often up to 46.1 µM), usual class: activators; 350,000 compounds, 2.9% hits; also: nearly all actives have a fitted effect of over 50% in size
DRD3 antagonist: antagonists of human D3 dopamine receptor. D3R cells, DiscoveRx beta-arrestin luminescence, antagonist mode; stronger effect = lower value. max response, negative = inhibition, %. 360,000 compounds, 2.5% hits. P35462. AID 652054; in the data active = max response below about -50%; inconclusive = no clear call, values can overlap the other calls
Target sequence (P35462 whole entry, looked up): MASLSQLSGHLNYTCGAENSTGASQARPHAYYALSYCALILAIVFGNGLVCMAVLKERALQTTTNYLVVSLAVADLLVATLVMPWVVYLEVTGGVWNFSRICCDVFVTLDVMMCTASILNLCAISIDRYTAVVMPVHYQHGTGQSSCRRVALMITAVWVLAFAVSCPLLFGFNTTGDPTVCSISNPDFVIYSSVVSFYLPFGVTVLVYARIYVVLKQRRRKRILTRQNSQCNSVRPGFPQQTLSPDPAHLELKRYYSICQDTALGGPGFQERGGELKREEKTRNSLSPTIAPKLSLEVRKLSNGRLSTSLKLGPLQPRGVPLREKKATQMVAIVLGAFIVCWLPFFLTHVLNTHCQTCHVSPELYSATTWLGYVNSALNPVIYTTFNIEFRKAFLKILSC
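Cells expressing the human receptor were seeded at 1500 cells/well, incubated overnight at 37 degrees C in 5% CO2, then exposed to library compounds with dopamine controls for 90 minutes at 37 degrees C before luminescent detection.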
KB-3-1 tox: kills parental KB-3-1 adenocarcinoma cells; KB-3-1 viability, CellTiter-Glo ATP luminescence, 72 h; Potency, µM (top dose mostly 46.1 µM), actives largely listed as cytotoxic; 400,000 compounds, 1.4% hits; also: nearly all actives have a fitted effect of over 60% in size
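Using CellTiter-Glo luminescence, growth of non-resistant KB-3-1 adenocarcinoma cells is assessed 72 h after pin-tool compound addition at 37 °C. Normalized responses across the concentration series yield fitted curves.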
D3 ag: agonists of human D3 dopamine receptor | P35462 | D3R DiscoveRx beta-arrestin cells, luminescence, 90 min | max activation, % | 410,000 compounds, 0.58% hits; in the data active = max activation above about 30%
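Agonist mode: compounds and dopamine controls were applied to plated cells for 90 min at 37 degrees C after an overnight attachment at 1500 cells/well. Luminescent read-out followed 30 - 60 minutes at room temperature with DiscoveRx detection reagent.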
Of the large screens only hits and unclear results are named; the others gave an inactive call. Most compounds without a hit are left out; they make up all but 8.9% or so of the library. Unless noted, calls follow the shape of the dose curve; as a rule, active = well fitted curve in the direction sought with a large enough effect; inconclusive = small, poorly fitted or top-dose-only effect, or another doubt; inactive = no such curve, though single readings can be large; an effect the other way counts as inactive or inconclusive.

CCOC(=O)C1CCCN(C(=O)c2cc(-c3ccc(C)cc3)nc3ccccc23)C1 (stereo unspecified)	KB-V1 MDR tox 11.6µM, MCF10A rereplic inconclusive
CCCOC(=O)CSc1nnc(-c2ccccc2)o1	none (no result: SW480 rerep, MCF10A rereplic, DRD3 antagonist)
O=C1c2ccccc2-c2cccc(C(=O)N3CCCCCC3)c21	MCF10A rereplic inconclusive, DRD3 antagonist inconclusive
O=C(CSc1nccn1Cc1ccc(F)cc1)Nc1nc2ccccc2s1	none (no result: SW480 rerep, MCF10A rereplic, DRD3 antagonist)
CCS(=O)(=O)NC(C)C(c1cccs1)N1CCN(c2ccc(OC)cc2)CC1 (stereo unspecified)	none
Cc1csc2nc(COC(=O)c3cccc(NC(=O)c4cccc(Cl)c4)c3)cc(=O)n12	none (no result: SW480 rerep, KB-V1 MDR tox, MCF10A rereplic, DRD3 antagonist, KB-3-1 tox)
CC1(C)[C@@H](O)CC[C@]2(C)C3C(O)C=C4[C@H]5C[C@@](C)(CO)CC[C@]5(C)CC[C@]4(C)[C@]3(C)CC[C@@H]12 (stereo partly specified)	MCF10A rereplic 13µM, D3 ag 65.2
Cc1cccc(C)c1NC(=O)CN(C)C(=O)CN1C(=O)NC(C)(C)C1=O	KB-V1 MDR tox inconclusive
COc1ccc(NC(=O)c2ccco2)cc1S(=O)(=O)N1CCOCC1	none
CCNc1nc(NCC)nc(SCCOC(=O)c2ccccc2)n1	none
CCOC(=O)c1ccc(NC(=O)CSc2nc(-c3ccc(F)cc3)cc(C(F)(F)F)c2C#N)cc1	none (no result: SW480 rerep, KB-V1 MDR tox, MCF10A rereplic, DRD3 antagonist, KB-3-1 tox)
CN1C(=O)c2cccc3c(S(=O)(=O)NCCc4ccccc4)ccc1c23	SW480 rerep inconclusive, MCF10A rereplic 23µM
CC(=O)N1CCC2(CC1)OC(=O)C(C)=C2C(=O)NCc1ccc(Cl)cc1	none (no result: SW480 rerep, MCF10A rereplic, DRD3 antagonist)
CC(=O)Nc1c(I)cc(I)c(C(=O)O)c1I	D3 ag 66 (no result: KB-V1 MDR tox, DRD3 antagonist, KB-3-1 tox)
CC(C)(C)CC(C)(C)c1ccc(O)c(CN2CCN(CCC#N)CC2)c1	SW480 rerep inconclusive, KB-V1 MDR tox inconclusive, MCF10A rereplic 18µM
COc1ccc(C2=NN(C(=O)CSc3nc4ccccc4s3)C(c3ccc(F)cc3)C2)cc1 (stereo unspecified)	KB-V1 MDR tox 12µM, KB-3-1 tox inconclusive
CCn1cc(/C=C(\NC(=O)c2cc(OC)c(OC)c(OC)c2)C(=O)NCCCn2ccnc2)c2ccccc21	none (no result: SW480 rerep, MCF10A rereplic, DRD3 antagonist)
Cc1ccccc1C(=O)NC1(C(F)(F)F)C(=O)Nc2c1c(=O)[nH]c(=O)n2CCc1ccccc1 (stereo unspecified)	KB-V1 MDR tox inconclusive (no result: SW480 rerep, MCF10A rereplic, DRD3 antagonist)
CCCN1C(=O)c2ccccc2CC1(C)C(=O)NC1CCCCC1 (stereo unspecified)	none (no result: SW480 rerep, KB-V1 MDR tox, MCF10A rereplic, DRD3 antagonist, KB-3-1 tox)
Cc1nn(Cc2ccc(Cl)cc2)c(C)c1NC(=O)c1cc(-c2ccco2)on1	MCF10A rereplic 23µM
CC(=O)Nc1ccc(S(=O)(=O)N(C)CC(=O)Nc2nc3ccccc3[nH]2)cc1	none
c1ccc(CN(Cc2ccccc2)C(c2ccnc3ccccc23)c2nnnn2-c2ccc3c(c2)OCCO3)cc1 (stereo unspecified)	KB-V1 MDR tox 18µM, KB-3-1 tox inconclusive (no result: SW480 rerep, MCF10A rereplic)
OC(CN(c1ccccc1)c1ccccc1)Cn1cnc2ccccc21 (stereo unspecified)	KB-V1 MDR tox 18µM, KB-3-1 tox inconclusive
Cc1ccc(NC(=O)COc2cccc(Oc3ccccc3)c2)cc1S(=O)(=O)N1CCOCC1	KB-V1 MDR tox 11.6µM, KB-3-1 tox 16.4µM
O=C(CSc1nnc(-c2ccccc2)n1-c1ccccc1)c1cccs1	KB-V1 MDR tox 20.6µM, MCF10A rereplic inconclusive
CCCNC(=O)c1csc2c1CCCCC2	none
CC(=O)N1N=C(c2ccc(Br)cc2)CC1c1cn(C)c2ccccc12 (stereo unspecified)	KB-V1 MDR tox inconclusive, MCF10A rereplic 18.4µM
Nc1c(Br)cc(/C=C2\C=Cc3ccccc32)cc1Br	none (no result: SW480 rerep, MCF10A rereplic, DRD3 antagonist, D3 ag)
CSc1ccc(/C=C/C(=O)c2ccc(NC(=O)C(C)C)cc2)cc1	SW480 rerep inconclusive, KB-V1 MDR tox inconclusive, MCF10A rereplic inconclusive, KB-3-1 tox inconclusive
Cn1cc(C2CC(c3ccccc3)=NN2C(=O)c2ccccc2)c2ccccc21 (stereo unspecified)	SW480 rerep inconclusive, KB-V1 MDR tox 20.6µM, MCF10A rereplic 5.8µM, DRD3 antagonist inconclusive, KB-3-1 tox inconclusive
Cc1[nH]c2c(C)cccc2c1CCNS(=O)(=O)c1cccc([N+](=O)[O-])c1	KB-V1 MDR tox 23µM, DRD3 antagonist inconclusive, KB-3-1 tox inconclusive
Cc1ccnc(NC(=O)c2ccc(Cl)c(NC(=O)c3ccccc3C)c2)c1	none
CCOC(=O)c1nnn(-c2nonc2-n2cccc2)c1CCl	SW480 rerep inconclusive, KB-V1 MDR tox inconclusive, MCF10A rereplic inconclusive, DRD3 antagonist inconclusive, KB-3-1 tox inconclusive
O=c1cc(-c2ccc(F)cc2)nc(SCc2nc(-c3cccc(Cl)c3)no2)[nH]1	none (no result: SW480 rerep, MCF10A rereplic, DRD3 antagonist)
Cc1ccc(CO)cc1Nc1ncnc2onc(-c3ccc(F)cc3)c12	none (no result: SW480 rerep, MCF10A rereplic, DRD3 antagonist)
COc1cccc(Cc2nc3ccccc3nc2SCC(=O)NCc2ccc(C)cc2)c1	none (no result: SW480 rerep, KB-V1 MDR tox, MCF10A rereplic, DRD3 antagonist, KB-3-1 tox)
Oc1ccc(-c2nc(-c3ccc(F)cc3)c(-c3ccncc3)[nH]2)cc1	SW480 rerep 3.5µM, KB-3-1 tox inconclusive
CCCC(=O)NC(c1ccco1)c1cc(Cl)c2cccnc2c1O (stereo unspecified)	SW480 rerep inconclusive, KB-V1 MDR tox inconclusive, MCF10A rereplic inconclusive
Cc1ccc(C)c(Cn2c(=O)n(Cc3ccco3)c(=O)c3oc4ccccc4c32)c1	none (no result: SW480 rerep, KB-V1 MDR tox, MCF10A rereplic, DRD3 antagonist, KB-3-1 tox)
COc1ccc(C(=O)C2CCCN(C/C=C/c3ccccc3OC)C2)c(OC)c1 (stereo unspecified)	SW480 rerep inconclusive, DRD3 antagonist -72
O=C(CSc1nccn1-c1cccc(Cl)c1)Nc1cccc(C(F)(F)F)c1	none (no result: SW480 rerep, KB-V1 MDR tox, MCF10A rereplic, DRD3 antagonist, KB-3-1 tox)
CC(C)CNC(=S)NNC(=O)c1csc2c1CCCC2	DRD3 antagonist -57
N#CC1=C(N)OC2=C(CCc3ccccc32)C1c1ccccc1Cl (stereo unspecified)	SW480 rerep 8.2µM, KB-V1 MDR tox 4.6µM, MCF10A rereplic 2.9µM, KB-3-1 tox inconclusive
CCO/C(=C/c1sc2ccc(OC)cc2[n+]1CCCS(=O)(=O)[O-])CC	DRD3 antagonist -73
OCC[C@H]1C[C@@H](O)[C@H](O)[C@]2(Cc3ccccc3CCO2)O1	D3 ag 31
COc1ccccc1NC(=O)CSc1nc2ccccc2n1C(C)=O	KB-V1 MDR tox 16µM
CNCC(=O)N[C@@H](CCCN=C(N)N)C(=O)N[C@H](C(=O)N[C@@H](Cc1ccc(O)cc1)C(=O)N[C@H](C(=O)N[C@@H](Cc1cnc[nH]1)C(=O)N1CCC[C@H]1C(=O)N[C@@H](C)C(=O)O)C(C)C)C(C)C	none (no result: SW480 rerep, KB-V1 MDR tox, MCF10A rereplic, DRD3 antagonist, KB-3-1 tox)
O=[N+]([O-])c1cnc(Sc2ccncn2)s1	SW480 rerep inconclusive, KB-V1 MDR tox inconclusive, DRD3 antagonist -125, KB-3-1 tox 18µM
CCOC(=O)CCc1c(C(=O)OCC)[nH]c(CC)c1C(=O)OCc1ccccc1	KB-V1 MDR tox inconclusive, MCF10A rereplic inconclusive, D3 ag 31
CCC(C)C(N)C(=O)O (stereo unspecified)	none (no result: KB-V1 MDR tox, DRD3 antagonist, KB-3-1 tox, D3 ag)
CC(=O)c1ccc(-c2ccc([C@H]3[C@H]4C=CC[C@@H](C)[C@@H]4C(=O)N3Cc3ccccc3)c(F)c2)cc1	KB-V1 MDR tox 21µM, MCF10A rereplic inconclusive, KB-3-1 tox inconclusive
